Assay outcomes as filed in PubChem BioAssay.
ELG1 genotox: genotoxicity induction in ELG1-luciferase HEK293T cells | Potency, µM (series often up to 46 µM), for inactives: at the top dose activity change, positive = activation, most hits filed as activators | HEK293T ELG1-luciferase reporter, luminescence, 16 h | actives 1.3% (n = 330,000); also: % of control where 0% means no effect; nearly all actives have a fitted effect of over 60% in size
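ELG1-luciferase HEK293T cells, 2,000/well; compound pinned in; 16 hr, 37 °C, 5% CO2; ONE-Glo, 30 min RT; luminescence on CCD imager.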
Rab9 promoter act: activators of Rab9 promoter; Huh7 Rab9 promoter-luciferase reporter, luminescence, 24 h; Potency, µM (top dose mostly 9.22 µM), without a hit: at the top dose activation, negative = inhibition, hits mostly activators; actives 2.8% (n = 320,000); AID 485297; also: % of control where 0% means no effect; nearly all actives have a fitted effect of over 60% in size
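Cells were plated at 1500 per well in reduced-serum medium with 10% FBS and left 2 h. Compound in DMSO was then added for 24 h at 37 °C. Reporter signal was read by luminescence after 10 min with luciferase detection reagent.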
SMN2 splice up: increases expression of the SMN2 splice variant; HEK293 SMN2-luciferase splicing reporter, luminescence, 30-36 h; Potency, µM (doses to about 46.1 µM), inactives show at the highest dose activity change, positive = activation, hits mostly activators; actives 2.8% (n = 210,000); AID 1458; also: % of control where 0% means no effect; nearly all actives have a fitted effect of over 55% in size
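qHTS luciferase splicing reporter: luminescence rises when SMN2 exon 7 is included in transfected HEK293 cells. Compound exposure lasted 30-36 h at 37C, with 4.5 mM final sodium butyrate as control, followed by a ONE-Glo read.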
NPC1 promoter act: NPC1 promoter activation; Potency, µM (series often up to 9.22 µM), for inactives: at the highest dose activation, usual class: activators; Huh7 NPC1 promoter luciferase reporter, 24 h; actives 2.4% (n = 320,000); also: % of control where 0% means no effect; nearly all actives have a fitted effect of over 60% in size
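Cells: Huh7 expressing luciferase under the NPC1 promoter, 1500/well. Seeded 2 h, compound added, incubated 24 h at 37 °C. Luciferase reagent, 10 min ambient, then luminescence.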
FLuc counter: firefly luciferase modulation, counter-screen for miR-21 project | Potency, µM (titrated, usually from 57.5 µM), for inactives: top-dose activity change, negative = inhibition, most hits filed as inhibitors | P08659 | purified FLuc, Km substrates, luminescence inhibition | actives 6.9% (n = 360,000) | AID 588342;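 also: plate controls were vehicle for no effect and reference inhibitor for full effect; nearly all actives have a fitted effect of over 55% in size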
Target sequence (P08659 whole entry, looked up): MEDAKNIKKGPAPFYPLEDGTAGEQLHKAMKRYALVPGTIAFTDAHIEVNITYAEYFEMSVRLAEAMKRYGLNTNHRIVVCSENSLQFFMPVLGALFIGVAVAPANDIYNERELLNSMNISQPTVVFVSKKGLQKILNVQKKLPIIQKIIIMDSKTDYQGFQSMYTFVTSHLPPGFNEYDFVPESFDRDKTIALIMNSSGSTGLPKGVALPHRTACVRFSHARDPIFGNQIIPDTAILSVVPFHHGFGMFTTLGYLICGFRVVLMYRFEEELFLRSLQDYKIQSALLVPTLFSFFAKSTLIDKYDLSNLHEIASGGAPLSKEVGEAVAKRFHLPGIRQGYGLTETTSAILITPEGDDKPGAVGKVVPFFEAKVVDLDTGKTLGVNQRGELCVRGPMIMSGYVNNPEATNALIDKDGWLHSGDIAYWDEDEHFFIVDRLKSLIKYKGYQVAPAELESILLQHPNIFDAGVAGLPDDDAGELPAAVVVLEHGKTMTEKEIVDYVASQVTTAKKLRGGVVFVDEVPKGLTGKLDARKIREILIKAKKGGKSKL
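Purified P. pyralis luciferase (10nM final) with 10uM D-luciferin and 10uM ATP (Km levels) in 50mM Tris acetate pH 7.5, 10mM Mg acetate, 0.01% Tween-20, 0.05% BSA; qHTS 6-point titration, ~60 µM downward; luminescence read.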
* hit, by the source's call; ? = inconclusive; . = no result given; [ ] = dose if it differs, or a comment. This is a sample that favours compounds with a hit; in the whole collection about 7.4% have one here. Calls follow the shape of the dose curve; as a rule, active = well fitted curve in the direction sought with a large enough effect; inconclusive = small, poorly fitted or top-dose-only effect, or another doubt; inactive = no such curve, though single readings can be large; an effect the other way counts as inactive or inconclusive. Potency is read from the fitted curve at half-maximal effect.

SMILES	ELG1 genotox	Rab9 promoter act	SMN2 splice up	NPC1 promoter act	FLuc counter
CCOc1ccc(Br)cc1C(=O)N/N=C/c1c[nH]c2ccccc12	-1%	-4%	.	1%	2%
Cn1c(=O)cc(OCC(=O)NCCCN2CCN(Cc3ccccc3)CC2)c2ccccc21	18µM*	0%	?	0%	2%
Cc1ccccc1OCc1nc(-c2ccc(NC(=O)c3ccco3)cc2)no1	?	?	7.1µM*	?	11µM*
CC(C)Cc1cc(C(=O)NCc2ccc(Cl)cc2)no1	.	.	?	.	6%
COc1ccc(NC(=O)C(C)n2nnc3sc(-c4ccccc4)cc3c2=O)cc1Cl (configuration not stated)	.	.	-1%	.	6µM*
Cc1cc(N)ccc1-c1cc2ccccc2oc1=O	9%	29%	.	20%	?
CCC1=Nc2cc(C(=O)NCc3ccccc3OC)ccc2Sc2ccc(Cl)cc21	.	.	.	.	-1%
CC(=O)Oc1ccc2nc(/C=C/c3ccc(C=O)cc3)oc(=O)c2c1	3%	-2%	.	-4%	?
COc1ccc(Nc2nnc(SCC3CCCCO3)s2)cc1 (configuration not stated)	4%	22%	30%	13%	?
O=C(Nc1ccc(OC(F)(F)F)cc1)c1noc2c1CCCC2	.	.	8.9µM*	.	?
CCCN(C(=O)c1ccco1)c1nnc(-c2cccc(C)c2)s1	8%	?	.	17%	17µM*
Cc1cc(C)n2c(nc3ccccc32)c1C(=O)NN	7%	-1%	.	1%	0.38µM*
N#Cc1c(N2C(=O)c3ccc(C(=O)O)cc3C2=O)sc2c1CCCC2	0%	0%	.	0%	?
CN(C)c1ccc(C(=O)N/N=C/c2ccccn2)cc1	?	2.5µM*	.	2.8µM*	13µM*
Cc1csc(NC(=O)CSc2nnc(NC(=O)COc3ccccc3)s2)n1	8%	12%	26%	6%	2.1µM*
CC(=O)Oc1ccc(C(=O)Nc2ccc(C3(C#N)CCCC3)cc2)cc1	5%	2µM*	.	1.3µM*	?
C/C(=N\Nc1cccc2cccnc12)c1ccccn1	?	0.79µM*	2µM*	3.2µM*	0.34µM*
Cc1c(O)ccc(-c2n[nH]c(C(=O)O)c2-c2nc3ccccc3s2)c1O	13%	16%	.	0%	17µM*
COc1ccc(N2CCN(C(=O)c3ccc(NC(=O)c4nsc5ccccc45)cc3)CC2)cc1	.	.	.	.	6.7µM*
COc1c2ccoc2nc2c(OC)c(O[C@@H]3O[C@H](C)[C@@H](O)[C@@H](O)[C@H]3O)ccc12	.	.	-5%	.	.
Cc1ccc(C(=O)NC(=S)NNC(=O)c2ccccc2O)cc1	9%	2%	.	1%	?
Cc1[nH]n(-c2ccccc2)c(=O)c1N=Nc1cccc(Cl)c1	16%	17%	.	?	9.5µM*
COc1cc(OC)cc(C(=O)Nc2ccc(-c3nc4cc(C(C)C)ccc4o3)cc2)c1	.	.	-29%	.	11µM*
O=C(NNC(=O)c1ccccc1Cl)c1ccc(-n2cncn2)c([N+](=O)[O-])c1	1%	-10%	.	-8%	4%
Clc1ccc(CSc2nnc(-c3ccncc3)s2)cc1	1%	-2%	.	-3%	-1%
SMILES	ELG1 genotox	Rab9 promoter act	SMN2 splice up	NPC1 promoter act	FLuc counter
Cc1ccsc1/C=N/NC(=O)Nc1ccccc1	?	1.6µM*	16µM*	3.2µM*	2.7µM*
N#CC1(c2ccc(NC(=O)c3ccccc3)cc2)CCCC1	?	0.4µM*	14µM*	0.28µM*	1.3µM*
O=S1(=O)N=C(Nc2ccc(N3CCOCC3)cc2)c2ccccc21	2%	7%	?	7%	13µM*
COc1ccccc1NC(=S)N/N=C/c1cccc(C)c1	4%	-2%	?	0%	-16%
CCOC(=O)c1sc(=NC(=O)c2ccccc2Br)n(C)c1C	?	?	.	?	2.1µM*
CCCCN(CCCC)c1ncnc2c1cnn2-c1cccc(C)c1	.	.	.	.	-8%
Nc1cc(=O)[nH]c(SCC(=O)c2ccc(F)cc2)n1	-3%	-1%	.	1%	1%
O=C(COC(=O)c1cnccn1)c1ccccc1	-2%	-5%	-16%	1%	?
O=C1c2ccccc2C(=O)N1c1ccc(-c2nc3ccccc3o2)cc1	10%	4.5µM*	.	?	?
CCn1ccnc1CN(C)C(=O)c1ccc(OC2CCN(CCc3ccccc3)CC2)cc1	-1%	-1%	.	1%	0%
O=C1CCc2cc(NS(=O)(=O)c3ccccc3)cc3c2N1CC3	4.1µM*	-1%	.	0%	-8%
O=C(CCNC(=O)N1CCn2c1nc1ccccc12)NCc1ccc(Cl)cc1	-5%	-2%	.	-3%	-2%
CCOc1ccccc1CNC(=O)C1=C(C)C(=O)OC12CCN(C(C)=O)CC2	.	.	.	.	-1%
C/C(=N\O)c1ccc(N2C(=O)C3CC=C(Cl)CC3C2=O)cc1 (configuration not stated)	?	?	?	?	11µM*
CC(NS(=O)(=O)c1cccc(Cl)c1)C(=O)Nc1ccc(-c2nc3ccccc3s2)cc1 (configuration not stated)	?	2.8µM*	20µM*	?	17µM*
O=C(NCc1cccc(Cl)c1)C1CCCN(c2nn3cc(-c4ccc(F)cc4)nc3s2)C1 (configuration not stated)	.	.	.	.	9.5µM*
CN(Cc1ccccc1)c1ncc(C=O)s1	8%	-2%	.	-4%	-2%
Nc1nc(SCc2ccc(Cl)cc2)ns1	17%	15%	4%	19%	?
Cc1ccccc1NC(=O)Nc1ccccc1C(N)=O	7%	-2%	.	-1%	-12%
CC(C)c1csc(CN2CCCC(CNC(=O)c3cccc4ccccc34)C2)n1 (configuration not stated)	-11%	2%	.	1%	0%
CCN(CC)c1ccc(C=Nc2ccccc2)c(O)c1	6%	-1%	20%	-8%	4.3µM*
Fc1ccc(C2=Nc3cccc4cccc(c34)N2)cc1	1%	?	-14%	16%	15µM*
